Assay results as given in PMC4336329 (PLoS ONE, 2015).
Hit rate of the full screen: of about 310,000 compounds, about 14,000 (4.5%) showed an effect of 50% or more. Effects have a minus sign here. What follows is part of a selection rich in strong results, with near analogues and random picks from the rest.

molecular target: human ether-à-go-go-related gene (hERG) potassium channel (human, UniProt Q12809); assay: primary screen, population patch clamp on CHO cells stably expressing hERG; higher = less effect of the substance
Sequence (Q12809 whole entry, looked up): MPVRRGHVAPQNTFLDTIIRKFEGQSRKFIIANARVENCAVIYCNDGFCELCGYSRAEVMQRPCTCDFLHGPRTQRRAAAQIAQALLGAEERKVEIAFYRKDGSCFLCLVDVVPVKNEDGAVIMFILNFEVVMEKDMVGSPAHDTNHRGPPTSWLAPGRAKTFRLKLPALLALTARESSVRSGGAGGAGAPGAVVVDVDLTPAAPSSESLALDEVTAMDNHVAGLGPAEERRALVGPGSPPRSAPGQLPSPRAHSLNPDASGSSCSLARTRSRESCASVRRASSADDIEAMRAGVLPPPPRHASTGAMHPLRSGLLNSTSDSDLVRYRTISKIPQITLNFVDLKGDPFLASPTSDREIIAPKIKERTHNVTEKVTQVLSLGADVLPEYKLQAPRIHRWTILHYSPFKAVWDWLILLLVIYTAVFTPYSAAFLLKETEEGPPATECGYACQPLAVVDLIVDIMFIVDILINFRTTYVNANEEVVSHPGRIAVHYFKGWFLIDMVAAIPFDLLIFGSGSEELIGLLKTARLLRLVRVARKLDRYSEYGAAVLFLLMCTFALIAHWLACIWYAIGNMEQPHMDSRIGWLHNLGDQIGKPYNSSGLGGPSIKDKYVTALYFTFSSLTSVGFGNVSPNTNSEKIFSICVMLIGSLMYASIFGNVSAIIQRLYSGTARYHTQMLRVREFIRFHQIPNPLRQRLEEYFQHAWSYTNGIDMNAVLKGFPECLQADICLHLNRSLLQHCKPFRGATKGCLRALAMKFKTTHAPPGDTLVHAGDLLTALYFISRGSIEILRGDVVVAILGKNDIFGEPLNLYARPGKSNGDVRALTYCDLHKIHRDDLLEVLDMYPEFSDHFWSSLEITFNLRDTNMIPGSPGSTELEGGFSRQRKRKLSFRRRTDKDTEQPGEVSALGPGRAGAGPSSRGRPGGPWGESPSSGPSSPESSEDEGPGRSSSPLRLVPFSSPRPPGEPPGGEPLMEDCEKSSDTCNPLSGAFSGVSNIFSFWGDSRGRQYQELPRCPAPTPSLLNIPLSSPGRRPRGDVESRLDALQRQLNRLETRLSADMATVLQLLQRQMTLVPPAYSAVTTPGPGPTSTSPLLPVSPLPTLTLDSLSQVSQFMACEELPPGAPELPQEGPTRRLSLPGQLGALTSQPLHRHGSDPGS
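Further: peak tail current of the secondary pulse compared with the same well before compound.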

SMILES	hERG current change (%, negative = inhibition) at 10uM [%]
OCC1(CCCc2ccccc2)CCN(Cc2cc(F)ccc2F)CC1	-69.5
COc1cc2c(c(OC)c1OC)-c1c(cc(OC)c(OC)c1OC)C[C@H](C)[C@H](C)C2	-71.9
CC1CCCCC1NC(=O)c1nnc(Cc2ccc(Cl)cc2)o1 (stereo not drawn)	-9.72
Cc1c(NC(=O)C(C)N2CC(C)OC(C)C2)c(=O)n(-c2ccccc2)n1C (stereo not drawn)	9.21
COc1ccccc1NC(=O)c1ccc([N+](=O)[O-])cc1[N+](=O)[O-]	-19.6
CC(=O)CCc1ccc(OCC(O)CNC2CCCc3ccccc32)cc1.O=C(O)C(=O)O (stereo not drawn)	-49
COc1ccc(C2c3[nH]c4ccccc4c3C[C@H]3C(=O)N(c4ccccc4C(=O)NCCN4CCOCC4)C(=O)N23)cc1 (stereo partly drawn)	-23.7
O=C(CNC(=O)c1ccc(Br)o1)NCc1ccccc1	6.66
COc1ccccc1C(=O)C1CCCN(Cc2ccc(Oc3ncccn3)cc2)C1 (stereo not drawn)	-40.6
CCc1ccc(S(=O)(=O)NCCc2cn3ccc(C)cc3n2)s1	-54.2
Cc1cc(C)c2cc(CN(CCCN(C)C)C(=S)NCc3ccccc3)c(=O)[nH]c2c1	-45.4
COC(=O)Cc1ccc(NC(=S)NCCO)cc1	17.6
O=C(COC(=O)c1ccc(Cl)c(S(=O)(=O)NCc2ccccc2)c1)NCC1CCCO1 (stereo not drawn)	-53
CCc1ccc2ncc(S(=O)(=O)c3ccc(C)c(C)c3)c(N3CCCC3)c2c1	0.769
CCSc1nnc(COc2ccccc2)n1CC	6.43
CCN(CC)C(=O)N1CCN(c2c([N+](=O)[O-])c(=O)oc3ccccc23)CC1	-25.7
O=C(COc1cccc(C(F)(F)F)c1)Nc1cccnc1	4.03
COc1ccc(Cn2c(=O)[nH]c3cc(C(=O)Nc4ccccc4C)ccc32)cc1	2.66
CCCc1cc(=O)oc2cc(C)cc(OC(C)C(=O)NCc3ccncc3)c12 (stereo not drawn)	-69.5
Cc1cccc(C(=O)C2CCOC(C)(C)C2)c1 (stereo not drawn)	13
O=C(NCCCN1CCOCC1)c1ccccc1N1C(=O)[C@@H]2Cc3c([nH]c4ccccc34)C(c3cccc(Cl)c3)N2C1=O (stereo partly drawn)	-72.3

SMILES	hERG current change (%, negative = inhibition) at 10uM [%]
CCCCN(C)CCNC(=O)c1cc2c(-c3cccc(OC)c3)nn(C)c2s1	-49.5
COc1ccc2sc(N(CCCN(C)C)C(=O)c3ccc(S(=O)(=O)N(C)Cc4ccccc4)cc3)nc2c1.Cl	-16.4
CN(C)S(=O)(=O)c1ccc(N2CCCC2)c(C(=O)NNC(=O)COc2ccccc2F)c1	-61.4
CC1CCCC(NC(=O)COC(=O)c2ccc3ncsc3c2)C1C (stereo not drawn)	-3.48
Cc1cc(S(=O)(=O)N2CCCC(N(C)CCc3ccccn3)C2)c(C)s1 (stereo not drawn)	-46.6
O=C(CCCC(=O)OCC(F)(F)C(F)F)Nc1ccccc1F	14.8
Cc1c(CN2CCN(C)C(CCO)C2)[nH]c2c(Cl)cccc12 (stereo not drawn)	-42
O=C(CN1C(=O)c2ccccc2C1=O)NN1C(=O)c2ccccc2C1=O	1.18
CCOc1cc(CN2CCc3c([nH]c4ccccc34)C2)ccc1OC	-19
CCCCN1C[C@H](C)[C@@H](CC(=O)NCc2ccccc2)C1=O	-10.5
CN(c1ccccc1C(=O)Nc1cccc([N+](=O)[O-])c1)S(=O)(=O)c1ccccc1	-63.2
CCCc1cc(=O)oc2cc(OCC(=O)N3CCN(C(=O)C4COc5ccccc5O4)CC3)ccc12 (stereo not drawn)	-65.9
COc1cc(NC(=O)NCC2CCN(Cc3ccccc3C)CC2)cc(OC)c1OC	-2.71
O=C(NCCCn1ccnc1)c1cc(-c2ccc(Br)cc2)on1	-51.6
CCOc1ccc(CN2CCN(S(=O)(=O)c3ccc(NC(C)=O)cc3)CC2)cc1OC.O=C(O)C(=O)O	-35.4
O=C(c1ccccc1-c1nc(-c2ccc(Cl)cc2)no1)N1CCCC1	0.639
COc1cc(CNCc2ccccc2)ccc1OCC(O)c1ccccc1.O=C(O)C(=O)O (stereo not drawn)	-24.9
CC(=O)NC(Cc1ccc(F)cc1)C(=O)O (stereo not drawn)	-24.1
CN(C)CCN(C(=O)c1ccc2c(c1)CCCC2)c1nc2cc3c(cc2s1)OCCO3.Cl	5.76
CCCCN(C)C(=O)C1CCN(CCCc2ccccc2)CC1.O=C(O)C(=O)O	-73.4
CC1CN(c2nc3c(c(=O)n(Cc4ccc(Cl)cc4)c(=O)n3C)n2C)CC(C)O1 (stereo not drawn)	-31.2

SMILES	hERG current change (%, negative = inhibition) at 10uM [%]
Cc1cc(C)n(C(=O)CNC(=O)c2ccco2)n1	11.9
COc1ccc(N(C(=O)Cn2nnc3ccccc32)C(C(=O)NCc2ccco2)c2cccnc2)cc1 (stereo not drawn)	9.77
Cc1ccc2c(c1)CC1(CN2C)C(=O)NC(=O)N(CCc2ccccc2)C1=O (stereo not drawn)	-15.2
COc1cc(OC)cc(C(=O)N2CCN(C(=O)COc3ccc4ccccc4c3)CC2)c1	-64.8
O=C(NC1CCCc2c1cnn2-c1ccc(F)cc1F)c1ccccn1 (stereo not drawn)	1.82
N#CCc1ccc(NC(=O)c2ccc(S(=O)(=O)N3CCCC3)cc2)cc1	16.9
Cc1cccc(NC(=O)CN2CCN(C(=O)C3CCC3)CC2)c1C	-31.4
Cn1cc(CN2CCC(C(=O)N3CCCC3)CC2)c(-c2ccccc2F)n1	-4.8
CCCC(=O)N1CCN(c2nc(CC(C)C)c3c(c2C#N)CCC3)CC1	-53
Cc1cc(C)c(C)c(S(=O)(=O)NCCCN2CCOCC2)c1C	13.6
Cc1cc(C)cc(NC(=O)CCN2CCCC2)c1	-15.8
CC1(C)CC(=O)c2cc(C(=O)N3CCCC(C)(C)C3)c(=O)n(-c3ccccc3)c2C1	11.5
CC1CCCC(N2CCN(C(=O)c3cccc(F)c3)CC2)C1.O=C(O)C(=O)O (stereo not drawn)	-6.93
CCCCCCn1c(=O)c(C(=O)Nc2nnc(C)s2)c(O)c2ccccc21	-1.74
CCOC(=O)n1c(=O)n(C)c2ccc(Br)cc21	-7.75
OCCN(CC#CC(O)(c1ccccc1)c1ccccc1)CCO	5.56
CC(=O)Nc1cccc(NC(=O)CSc2nc(=O)n(CCN3CCOCC3)c3c2CCC3)c1	-2.96
O=C(Nc1ccccc1N1CCCC1)c1ccc(F)c(S(=O)(=O)N2CCOCC2)c1	-22.5
COC(=O)c1c(NC(=O)c2ccccc2F)sc2c1C(C(=O)OC)CC2 (stereo not drawn)	9.38
Cc1ccccc1C(=O)Nc1ccc(C(=O)N/N=C/c2ccc(O)c(Br)c2)cc1	-2.99
Cc1ccnc(SCc2cc(=O)c(OC(=O)c3ccc(S(=O)(=O)N(C)C)cc3)co2)n1	-36.4

SMILES	hERG current change (%, negative = inhibition) at 10uM [%]
Cc1ccc(-c2nn3c(C)nnc3c3ccccc23)cc1S(=O)(=O)NCCO	11
CC(C)(C)c1ccc(C(=O)c2c[nH]c(C(=O)NCCc3ccccn3)c2)cc1	15.1
CCC(NC(=O)c1ccccc1NC(=O)c1ccco1)C(=O)NC1CCCCC1 (stereo not drawn)	-22.5
O=C(c1ccncc1)N1CCN(CCc2ccccc2)CC1	-50.8
COc1ccc2c(c1)c(=O)c(C(=O)c1ccc(F)cc1)cn2CC(=O)Nc1ccc(F)cc1	-5.61
CCN(Cc1ccncc1)Cc1ccc(OC)c(OC)c1.O=C(O)C(=O)O	-6.49
CCN(CC)CCNC(=O)CCn1nc(-c2ccc(Cl)cc2)ccc1=O	-34.4
NS(=O)(=O)c1ccc(N2CCN(CCOc3ccc(Cl)cc3)CC2)nc1	-69.8
CC[N+](CC)(CC#Cc1ccccc1)CC(=O)c1ccc(Cl)cc1	-60.3
CCCn1c(=O)c2c(nc3n2CCCN3CCc2ccccc2)n(C)c1=O	-65.4
COc1ccc(S(=O)(=O)N2CCC(C(=O)N[C@@H](C)C(=O)NC3CCCC3)CC2)cc1	13.4
COc1ccccc1CN1CCCC(C(=O)N2CCCCC2)C1.O=C(O)C(=O)O (stereo not drawn)	10.6
O=C(COC(=O)c1cc(Cl)ccc1[N+](=O)[O-])NCc1ccc(Cl)cc1Cl	-11.8
CC(=O)Nc1ccc(NS(=O)(=O)C(F)(F)F)cc1	31.2
O=C(COc1ncnc2ccccc12)NCCc1ccc(F)cc1	-6.11
Cc1ccc(S(=O)(=O)c2c(N)n(CCCN(C)C)c3nc4ccccc4nc23)cc1	-59
O=[N+]([O-])c1ccc(NC(=S)N2CCN(c3ccccc3)CC2)cc1	-11.4
CC(=O)c1ccc(N2CCN(CC(=O)N(CC(C)C)c3c(N)n(CC(C)C)c(=O)[nH]c3=O)CC2)cc1	10.7
COc1ccc(C2=NOC(Cn3nc(C(=O)NCc4ccco4)cc3-c3ccccc3)C2)cc1 (stereo not drawn)	-68.2
Cc1cc(NC(=O)CCC(=O)N(CC(=O)NCC2CCCO2)c2ccc(C)c(C)c2)no1 (stereo not drawn)	8.68
O=C1CC2(CCN(C(=O)c3ccccc3[N+](=O)[O-])CC2)Oc2ccccc21	-62
